From PubChem BioAssay
Unmarked numbers belong to inactive results. How the calls were made is not given here.

Molecular target: Pantothenate synthetase (Mycobacterium tuberculosis (strain ATCC 25618 / H37Rv)) (UniProt P9WIL5)
Experiment: Coupled enzyme confirmation of inhibitors against recombinant Mtb PanC (AID 375);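 further: 0% = full reaction with vehicle and 100% = no enzyme background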
Conditions: coupled enzyme assay; at 10 µM, stronger effect = higher value

Chain of Pantothenate synthetase (Mycobacterium tuberculosis (strain ATCC 25618 / H37Rv)) (P9WIL5 whole entry, looked up): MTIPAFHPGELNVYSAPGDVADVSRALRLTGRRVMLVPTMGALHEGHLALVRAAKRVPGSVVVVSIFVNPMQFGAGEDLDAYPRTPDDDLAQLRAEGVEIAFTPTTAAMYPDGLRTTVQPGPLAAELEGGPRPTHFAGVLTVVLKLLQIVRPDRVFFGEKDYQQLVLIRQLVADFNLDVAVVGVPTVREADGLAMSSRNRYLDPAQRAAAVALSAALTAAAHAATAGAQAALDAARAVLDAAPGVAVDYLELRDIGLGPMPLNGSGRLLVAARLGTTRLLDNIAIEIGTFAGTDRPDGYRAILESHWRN

| Structure (SMILES) | inhibition [%] |
| --- | --- |
| O=C(NC1=NCCS1)c1nc(-c2ccccc2)n(-c2ccccc2)n1 | 3 |
| CCCn1c(N2CCN(CC(=O)Nc3ccc4c(c3)OCCO4)CC2)nc2ccccc21 | 6 |
| Cc1ccc2nc(NC(=O)C3CCN(S(=O)(=O)c4cccc5nsnc45)CC3)sc2c1 | 4 |
| COc1cccc(C(=O)Nc2cnc(NC(=O)c3ccco3)cc2C)c1 | 9 |
| COc1ccc(OC)c(S(=O)(=O)NCCC2=CCCCC2)c1 | 6 |
| CCN1CCN(c2ncnc3c2oc2nc(C)c4c(c23)CC(C)(C)OC4)CC1 | 0 |
| O=C(Cn1nnc(-c2ccc(CN3CCOCC3)cc2)n1)NC1CCCCC1 | 12 |
| Cc1ccccc1-n1c(SCc2c(C)noc2C)nnc1-c1ccncc1 | 0 |
| O=c1oc(-c2ccco2)nc2ccccc12 | 2 |
| Cc1cc(C)c2c(n1)nn1c(NCCCN3CCOCC3)cc(C)nc21 | 9 |
| CN1[C@@H]2CC(OC(=O)[C@H](CO)c3ccccc3)C[C@H]1[C@@H]1O[C@@H]12 (some centres undefined) | 0 |
| COc1ccc(C2c3sc(=O)[nH]c3SC3C4CCC(C4)C23)cc1 (centres undefined) | 7 |
| CCOC(=O)C1=C(c2ccccc2)NC(=O)NC1c1ccc(N(C)C)cc1 (centres undefined) | 0 |
| CC(CC(=O)NC1CCSC1=O)c1ccccc1 (centres undefined) | 0 |
| Cc1cc(NC(=O)Cc2c(F)cccc2Cl)no1 | 10 |
| O=C(CCC1COc2ccccc2O1)NCC1COc2ccccc2O1 (centres undefined) | 0 |
| CCCCOc1ccc(-c2nnn(C(C)(C)C(=O)OC)n2)cc1 | 5 |
| COCCn1cc(C(=O)c2ccccc2OCC(=O)Nc2cc(C)on2)cc(C#N)c1=O | 0 |
| COc1ccc(-c2noc(COc3ccc(C)c(C)c3)n2)cc1OC | 0 |
| Cc1ccc(-c2noc(CCC(=O)NCC3CCN(Cc4cccc(C)c4)CC3)n2)cc1 | 8 |

| Structure (SMILES) | inhibition [%] |
| --- | --- |
| O=C(CN1CCSCC1)N1CCc2[nH]c3ccc(Br)cc3c2C1 | 0 |
| c1ccc(OCCCn2nnc(-c3cccnc3)n2)cc1 | 3 |
| Cc1ccccc1Cn1nc(C)c(NC(=O)c2noc3c2CCCC3)c1C | 5 |
| COc1cccc(CN=CC2=C(O)CC(C)(C)CC2=O)c1OC | 0 |
| Cc1nnc(SCC(=O)NCc2ccccc2)s1 | 0 |
| CC(CN1CCOCC1)(NS(=O)(=O)c1ccccc1)c1ccccc1 (centres undefined) | 1 |
| Cc1ccc(-c2cc(C(=O)Nc3cc(C)ccc3C)[nH]n2)c(O)c1 | 0 |
| Cc1nc(-c2ccc(NC(=O)c3cccs3)cc2)cs1 | 0 |
| c1cnc2c(SCc3ccc(-c4nnco4)cc3)cccc2c1 | 2 |
| c1ccn2c(SCc3ccc4c(c3)OCCO4)nnc2c1 | 1 |
| COC(=O)c1ccc2c(=O)n(Cc3ccco3)c(SCC(=O)Nc3ccc(C)c(Cl)c3)nc2c1 | 2 |
| CCCNCC(O)COc1ccccc1C(=O)CCc1ccccc1 (centres undefined) | 0 |
| O=C(Nc1cccc2c1CCCC2)C1CCN(c2nnnn2-c2ccccc2)CC1 | 5 |
| COc1ccccc1NC(=O)N1CCN(c2ccccc2F)CC1 | 0 |
| C=C(C)c1cccc(C(C)(C)NC(=O)Nc2ncccn2)c1 | 0 |
| O=C(Nc1ccc(S(=O)(=O)N2CCc3ccccc32)cc1)c1ccc2c(c1)OCO2 | 0 |
| Cc1ccc(-c2nn3c(=O)c(C)nnc3s2)cc1 | 0 |
| CCOC(=O)CSc1ncnc2c1cnn2-c1ccc(C)cc1 | 15 |
| c1ccc2c(c1)Cn1c-2nc2ccccc21 | 0 |
